Test results taken from PubChem BioAssay (NCI).
The panel holds about 83,000 compounds, 20% with a hit somewhere; the sample as a whole holds those more often.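 Results are percent growth after 48 hours of single-concentration exposure. 100 means growth as in untreated cells, lower positive values show inhibition; negative values down to -100 show cell death.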 Unmarked numbers belong to inactive results. Activity calls are given as the source filed them. How the source made its calls: active means growth percent below 10; inactive means the rest.

The molecules below were run on T-47D breast (assay: NCI-60 one-dose screen, 48 h (100 = growth as untreated, 0 = no growth, -100 = all killed)). Conditions: 10 µM unless noted.

| SMILES | growth |
| --- | --- |
| O=C1Nc2cc(-c3ccc(NS(=O)(=O)c4ccc(-c5ccccc5)cc4)cc3)ccc2/C1=C/c1ccc[nH]1 | 3.17% (active) |
| CCCSc1nnc(-c2sc3nc4ccccc4n3c2C)o1 | 102% |
| COc1ccc2[nH]c(O)c(N=Nc3nc(-c4ccc(C#N)cc4)cs3)c2c1 | 54.7% |
| CCOc1ccc2[nH]c(=O)c(C(c3nnnn3CC3CCCO3)N3CCN(Cc4ccccc4)CC3)cc2c1 (stereo not drawn) | 106% |
| Cc1cccc(NCC(=O)N2CCN(c3ncnc4c3cnn4-c3ccccc3)CC2)c1 | 33.6% |
| COc1ccc(NC(=O)CSc2nnc(-c3ccc(-c4nc5ccc(Cl)cc5[nH]4)cc3)o2)cc1 | 75.9% |
| N/C(=N\c1nc2ccccc2s1)NC(=O)Nc1ccccc1[N+](=O)[O-] | 34.1% |
| N#CC1=C(c2cccs2)Nc2c(c(-c3ccccc3)nn2-c2ccccc2)C12C(=O)Nc1ccc(Cl)cc12 (stereo not drawn) | 11% |
| Cn1cc(-c2cc3nc(-c4cn(C)c5ncccc45)cc(N)n3n2)c2cc(F)ccc21 | 37.8% |
| C#CCN(C)CCCOc1ccc(N(C)C(=O)c2cc(C(C)C)c(O)cc2O)cc1Cl | 11% |
| COc1cc(NC(=O)CSc2nnc(-c3ccc(-c4nc5ccc(Cl)cc5[nH]4)cc3)o2)cc(OC)c1OC | 41.5% |
| CS(=O)(=O)Nc1cc(-c2ccc3ncnc(N4CCc5cc(F)c(Cl)cc54)c3c2)cnc1Cl | -9.78% (active) |
| CC1=C(C(=O)Nc2ccccc2)C(c2cccc3ccccc23)n2c(nc3ccccc32)N1 (stereo not drawn) | 88.9% |
